# Measurements from PubChem BioAssay (NCI).
# About 79,000 compounds went through this panel and 15% of them were active in at least one assay; those are over-represented in the sample as a whole. A number with no mark means an inactive call. The source made the active and inactive calls. Rule as the data show it: active = growth inhibition above about 70%; inactive = the rest.
# Legend:
# [1] = NCI Yeast Anticancer Drug Screen. Data for the wt1 strain (AID 149);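 also: 0% = growth of vehicle-treated wt1 cultures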; conditions: S. cerevisiae wt1 strain (SPY 50644) growth inhibition, stronger effect = higher value
# How it was run: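 Compounds are added to wt1 yeast cultures. Growth is then measured. Inhibition is expressed relative to vehicle-treated controls.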
# [2] = NCI Yeast Anticancer Drug Screen. Data for the rad50EPP+ strain (AID 151);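 also: 0% = growth of vehicle-treated control cultures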; conditions: S. cerevisiae rad50 mutant strain, stronger effect = higher value
# How it was run: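 Genetically defined yeast (rad50EPP+, DNA damage repair alteration) is grown with compound, and inhibition of growth is expressed relative to vehicle-treated controls.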
# [3] = NCI Yeast Anticancer Drug Screen. Data for the mgt1 strain (AID 153); conditions: S. cerevisiae mgt1 mutant growth inhibition, stronger effect = higher value
# How it was run: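 In the mgt1 strain, test compounds were added and growth inhibition was determined relative to vehicle-treated controls.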
# [4] = NCI Yeast Anticancer Drug Screen. Data for the rad50 strain (AID 155);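 also: 0% = growth of vehicle-only cultures of the same strain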; conditions: S. cerevisiae rad50 strain growth inhibition, stronger effect = higher value
# How it was run: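 Inhibition values express reduced yeast growth in compound-treated cultures relative to vehicle-treated controls.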
# [5] = NCI Yeast Anticancer Drug Screen. Data for the mec2-1 strain (AID 157); conditions: S. cerevisiae mec2-1 strain, stronger effect = higher value
# How it was run: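 Each compound was tested on mec2-1 yeast, a strain altered in DNA damage repair or cell cycle control. Growth inhibition is reported relative to vehicle.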
# [6] = NCI Yeast Anticancer Drug Screen. Data for the rad14 strain (AID 159);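 also: 0% = growth of vehicle-treated control cultures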; conditions: S. cerevisiae rad14 strain growth inhibition, stronger effect = higher value
# How it was run: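 A mutant yeast strain defective in DNA damage repair is treated with compound; inhibition of its growth is scored against untreated, vehicle-exposed cultures.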
# [7] = NCI Yeast Anticancer Drug Screen. Data for the sgs1 mgt1 strain (AID 161);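 also: 0% = growth of cultures given vehicle only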; conditions: S. cerevisiae sgs1 mgt1 strain, stronger effect = higher value
# How it was run: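 Mutant yeast exposed to compound; growth scored against vehicle-only wells.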
# [8] = NCI Yeast Anticancer Drug Screen. Data for the CLN2oe strain (AID 163);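 also: 0% = growth of vehicle-only control cultures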; conditions: S. cerevisiae CLN2oe strain, stronger effect = higher value
# How it was run: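 First, the altered yeast strain was treated with each compound; second, its growth was measured; finally, inhibition was derived by comparison with vehicle controls.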
# [9] = NCI Yeast Anticancer Drug Screen. Data for the cln2 rad14 strain (AID 165);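 also: 0% = growth equal to vehicle treated cultures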; conditions: S. cerevisiae cln2 rad14 strain, stronger effect = higher value
# How it was run: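 Test compounds were added to cln2 rad14 yeast cultures; inhibition of growth was then determined by comparison with vehicle treatment.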
# [10] = NCI Yeast Anticancer Drug Screen. Data for the bub3 strain (AID 167); conditions: S. cerevisiae bub3 mutant strain, stronger effect = higher value
# How it was run: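 Steps: expose the mutant yeast strain to compound; grow alongside vehicle-treated cultures; measure growth; express inhibition against the vehicle cultures.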
# [11] = NCI Yeast Anticancer Drug Screen. Data for the wt2 strain (AID 169);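 also: 0% = growth of vehicle-treated yeast cultures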; conditions: S. cerevisiae wt2 strain growth inhibition, stronger effect = higher value
# How it was run: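 The panel's yeast strains carry defined changes in DNA repair or cell cycle genes. Each strain is grown with compound, and growth loss is scored relative to vehicle.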
# [12] = NCI Yeast Anticancer Drug Screen. Data for the mlh1 strain (AID 171);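 also: 0% = growth of vehicle-treated control cultures of the same strain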; conditions: S. cerevisiae mlh1 strain growth inhibition, stronger effect = higher value
# How it was run: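 Inhibition values reflect reduced yeast growth in the presence of compound, referenced to vehicle controls, using a strain chosen for its alteration in DNA repair or cell cycle control.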
# [13] = NCI Yeast Anticancer Drug Screen. Data for the sgs1 strain (AID 173);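 also: 0% = growth of vehicle-only control cultures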; conditions: S. cerevisiae sgs1 mutant, stronger effect = higher value
# How it was run: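 Vehicle-treated cultures served as reference for growth inhibition of a yeast strain altered in DNA damage repair or cell cycle control after compound exposure.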
# [14] = NCI Yeast Anticancer Drug Screen. Data for the mlh1 rad18 strain (AID 175); conditions: S. cerevisiae mlh1 rad18 strain growth inhibition, stronger effect = higher value
# How it was run: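 Inhibition values reflect reduced growth of mutant yeast versus vehicle-treated controls following compound exposure; the mutations affect DNA damage repair.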
# [15] = NCI Yeast Anticancer Drug Screen. Data for the rad18 strain (AID 177); conditions: S. cerevisiae rad18 mutant growth inhibition, stronger effect = higher value
# How it was run: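 Steps: expose repair-mutant yeast to compound; measure growth; express as inhibition relative to vehicle control.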
# [16] = at 5.0 µM (retest, dose inferred, filed as 0.5)
# [17] = at 50.0 µM (retest, dose inferred, filed as 5.0)
smiles,measurement,setting,value
Cc1cccc(N2CCN(C(=O)/C(=C/c3ccccc3)NC(=O)c3ccccc3)CC2)c1,growth inhibition,[1]; at 1.2 µM,-3%
same,growth inhibition,[1]; at 3.7 µM,-1%
same,growth inhibition,[1]; at 11.0 µM,-2%
same,growth inhibition,[1]; at 33.0 µM,24%
same,growth inhibition,[1]; at 100.0 µM,31%
same,growth inhibition,[2]; at 1.2 µM,2%
same,growth inhibition,[2]; at 3.7 µM,0%
same,growth inhibition,[2]; at 11.0 µM,0%
same,growth inhibition,[2]; at 33.0 µM,2%
same,growth inhibition,[2]; at 100.0 µM,-9%
same,growth inhibition,[3]; at 1.2 µM,-4%
same,growth inhibition,[3]; at 3.7 µM,-4%
same,growth inhibition,[3]; at 11.0 µM,0%
same,growth inhibition,[3]; at 33.0 µM,44%
same,growth inhibition,[3]; at 100.0 µM,54%
same,growth inhibition,[4]; at 1.2 µM,-4%
same,growth inhibition,[4]; at 3.7 µM,-48%
same,growth inhibition,[4]; [16],-1%
same,growth inhibition,[4]; at 11.0 µM,29%
same,growth inhibition,[4]; at 33.0 µM,59%
same,growth inhibition,[4]; [17],48%
same,growth inhibition,[4]; at 50.0 µM,12.3%
same,growth inhibition,[4]; at 100.0 µM,68%
same,growth inhibition,[5]; at 1.2 µM,-1%
same,growth inhibition,[5]; at 3.7 µM,0%
same,growth inhibition,[5]; [16],-3%
same,growth inhibition,[5]; at 11.0 µM,8%
same,growth inhibition,[5]; at 33.0 µM,36%
same,growth inhibition,[5]; [17],-26%
same,growth inhibition,[5]; at 50.0 µM,2.95%
same,growth inhibition,[5]; at 100.0 µM,43%
same,growth inhibition,[6]; at 1.2 µM,-4%
same,growth inhibition,[6]; at 3.7 µM,-6%
same,growth inhibition,[6]; at 11.0 µM,0%
same,growth inhibition,[6]; at 33.0 µM,28%
same,growth inhibition,[6]; at 100.0 µM,35%
same,growth inhibition,[7]; [16],0%
same,growth inhibition,[7]; [17],56%
same,growth inhibition,[7]; at 50.0 µM,-13.3%
same,growth inhibition,[8]; at 1.2 µM,-6%
same,growth inhibition,[8]; at 3.7 µM,-6%
same,growth inhibition,[8]; at 11.0 µM,3%
same,growth inhibition,[8]; at 33.0 µM,38%
same,growth inhibition,[8]; at 100.0 µM,33%
same,growth inhibition,[9]; [16],-5%
same,growth inhibition,[9]; [17],35%
same,growth inhibition,[9]; at 50.0 µM,-12.5%
same,growth inhibition,[10]; at 1.2 µM,-3%
same,growth inhibition,[10]; at 3.7 µM,-1%
same,growth inhibition,[10]; [16],-41%
same,growth inhibition,[10]; at 11.0 µM,5%
same,growth inhibition,[10]; at 33.0 µM,41%
same,growth inhibition,[10]; [17],38%
same,growth inhibition,[10]; at 50.0 µM,10.1%
same,growth inhibition,[10]; at 100.0 µM,38%
same,growth inhibition,[11]; at 1.2 µM,-2%
same,growth inhibition,[11]; at 3.7 µM,6%
same,growth inhibition,[11]; at 11.0 µM,1%
same,growth inhibition,[11]; at 33.0 µM,38%
same,growth inhibition,[11]; at 100.0 µM,46%
same,growth inhibition,[12]; at 1.2 µM,-1%
same,growth inhibition,[12]; at 3.7 µM,-2%
same,growth inhibition,[12]; at 11.0 µM,4%
same,growth inhibition,[12]; at 33.0 µM,41%
same,growth inhibition,[12]; at 100.0 µM,48%
same,growth inhibition,[13]; at 1.2 µM,-2%
same,growth inhibition,[13]; at 3.7 µM,2%
same,growth inhibition,[13]; at 11.0 µM,16%
same,growth inhibition,[13]; at 33.0 µM,53%
same,growth inhibition,[13]; at 100.0 µM,59%
same,growth inhibition,[14]; [16],1%
same,growth inhibition,[14]; [17],64%
same,growth inhibition,[14]; at 50.0 µM,25.9%
same,growth inhibition,[15]; at 1.2 µM,-2%
same,growth inhibition,[15]; at 3.7 µM,0%
same,growth inhibition,[15]; at 11.0 µM,5%
same,growth inhibition,[15]; at 33.0 µM,51%
same,growth inhibition,[15]; at 100.0 µM,70% (active)
CN(C)CCNC(=O)c1cccc2nc3c4ccccc4c4ccccc4c3nc12,growth inhibition,[1]; at 1.2 µM,-1%
same,growth inhibition,[1]; at 3.7 µM,2%
same,growth inhibition,[1]; at 11.0 µM,28%
same,growth inhibition,[1]; at 33.0 µM,97% (active)
same,growth inhibition,[1]; at 100.0 µM,95% (active)
same,growth inhibition,[2]; at 1.2 µM,6%
same,growth inhibition,[2]; at 3.7 µM,25%
same,growth inhibition,[2]; at 11.0 µM,90% (active)
same,growth inhibition,[2]; at 33.0 µM,96% (active)
same,growth inhibition,[2]; at 100.0 µM,93% (active)
same,growth inhibition,[3]; at 1.2 µM,1%
same,growth inhibition,[3]; at 3.7 µM,1%
same,growth inhibition,[3]; at 11.0 µM,43%
same,growth inhibition,[3]; at 33.0 µM,99% (active)
same,growth inhibition,[3]; at 100.0 µM,95% (active)
same,growth inhibition,[4]; at 1.2 µM,-9%
same,growth inhibition,[4]; at 3.7 µM,-24%
same,growth inhibition,[4]; [16],65%
same,growth inhibition,[4]; at 11.0 µM,98% (active)
same,growth inhibition,[4]; at 33.0 µM,98% (active)
same,growth inhibition,[4]; [17],96% (active)
same,growth inhibition,[4]; at 50.0 µM,96.7% (active)
same,growth inhibition,[4]; at 100.0 µM,91% (active)
same,growth inhibition,[5]; at 1.2 µM,0%
same,growth inhibition,[5]; at 3.7 µM,1%
same,growth inhibition,[5]; [16],8%
same,growth inhibition,[5]; at 11.0 µM,35%
same,growth inhibition,[5]; at 33.0 µM,99% (active)
same,growth inhibition,[5]; [17],96% (active)
same,growth inhibition,[5]; at 50.0 µM,95.8% (active)
same,growth inhibition,[5]; at 100.0 µM,94% (active)
same,growth inhibition,[6]; at 1.2 µM,3%
same,growth inhibition,[6]; at 3.7 µM,8%
same,growth inhibition,[6]; at 11.0 µM,67%
same,growth inhibition,[6]; at 33.0 µM,98% (active)
same,growth inhibition,[6]; at 100.0 µM,95% (active)
same,growth inhibition,[7]; [16],17%
same,growth inhibition,[7]; [17],97% (active)
same,growth inhibition,[7]; at 50.0 µM,96.2% (active)
same,growth inhibition,[8]; at 1.2 µM,0%
same,growth inhibition,[8]; at 3.7 µM,-3%
same,growth inhibition,[8]; at 11.0 µM,29%
same,growth inhibition,[8]; at 33.0 µM,97% (active)
same,growth inhibition,[8]; at 100.0 µM,92% (active)
same,growth inhibition,[10]; at 1.2 µM,-1%
same,growth inhibition,[10]; at 3.7 µM,2%
same,growth inhibition,[10]; [16],7%
same,growth inhibition,[10]; at 11.0 µM,93% (active)
same,growth inhibition,[10]; at 33.0 µM,97% (active)
same,growth inhibition,[10]; [17],96% (active)
same,growth inhibition,[10]; at 50.0 µM,95.4% (active)
same,growth inhibition,[10]; at 100.0 µM,92% (active)
same,growth inhibition,[11]; at 1.2 µM,1%
same,growth inhibition,[11]; at 3.7 µM,9%
same,growth inhibition,[11]; at 11.0 µM,29%
same,growth inhibition,[11]; at 33.0 µM,97% (active)
same,growth inhibition,[11]; at 100.0 µM,94% (active)
same,growth inhibition,[12]; at 1.2 µM,1%
same,growth inhibition,[12]; at 3.7 µM,2%
same,growth inhibition,[12]; at 11.0 µM,53%
same,growth inhibition,[12]; at 33.0 µM,98% (active)
same,growth inhibition,[12]; at 100.0 µM,94% (active)
same,growth inhibition,[13]; at 1.2 µM,1%
same,growth inhibition,[13]; at 3.7 µM,4%
same,growth inhibition,[13]; at 11.0 µM,73% (active)
same,growth inhibition,[13]; at 33.0 µM,98% (active)
same,growth inhibition,[13]; at 100.0 µM,95% (active)
same,growth inhibition,[14]; [16],40%
same,growth inhibition,[14]; [17],97% (active)
same,growth inhibition,[14]; at 50.0 µM,95.2% (active)
same,growth inhibition,[15]; at 1.2 µM,5%
same,growth inhibition,[15]; at 3.7 µM,11%
same,growth inhibition,[15]; at 11.0 µM,72% (active)
same,growth inhibition,[15]; at 33.0 µM,98% (active)
same,growth inhibition,[15]; at 100.0 µM,93% (active)
